In PubChem BioAssay (NCI):
The panel holds about 83,000 compounds, 20% with a hit somewhere; the sample as a whole holds those more often.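 Single-concentration screen, 48 h exposure, 96-well plates. Endpoint: percent growth. Below 10 = active.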 A number with no mark means an inactive call. The source made the active and inactive calls.

Each compound was assayed on HL-60(TB) leukemia (assay: NCI-60 one-dose screen, 48 h (100 = growth as untreated, 0 = no growth, -100 = all killed)). Conditions: 10 µM unless noted.

Row | Compound | growth
1 | Cc1cccc(/C=N/Nc2cc(C)c3cccc(C)c3n2)n1 | 83.1%
2 | CCCCCCCCCCCCCCCCCC1=NCCCN1CCO | 106%
3 | O=c1oc2ccc(Cl)cc2c(=O)n1-c1ccc(F)cc1F | -28.8% (active)
4 | COc1ccc2nc3cc(Cl)ccc3c(Nc3ccc(N(C)C)cc3)c2c1 | 90%
5 | CN1CCN(c2ccc(NC3=C(Cl)C(=O)c4ncccc4C3=O)cc2C(F)(F)F)CC1 | -16.2% (active)
6 | O=C(/C=C/c1cc(-c2ccc3c(c2)OCO3)n[nH]1)c1ccc2c(c1)OCO2 | 79.7%
7 | C=C1CCC2C3(C)COC(c4ccccc4)OC3CCC2(C)C1/C=C/C1=CCOC1=O (stereo not given) | 0.949% (active)
8 | CCOC(=O)C(Br)=P(c1ccccc1)(c1ccccc1)c1ccccc1 | 94.2%
9 | Cc1cc(NCc2cc(Nc3ccnc4cc(Cl)ccc34)ccc2F)nc(N2CCOCC2)n1 | -52.7% (active)
10 | CCOC(=O)c1ccccc1NC(c1ccccc1)c1ccc2cccnc2c1O (stereo not given) | 3.54% (active)
11 | COCCCNC(=O)c1nnn2c1nc(N)c1cc(Cl)ccc12 | 93.7%
12 | COc1cccc(CNc2nnc(C)c(C)n2)c1O | 95.9%
13 | O=C(/C=C/c1ccc[nH]1)c1ccc(-n2ccc(C(F)(F)F)n2)c(F)c1 | -11.3% (active)
14 | O=C1/C(=C/c2ccccc2Br)COc2ccc(O)cc21 | 17.1%
15 | O=S(=O)(NCCCNc1cc(-c2cn(-c3ccccc3)nc2-c2cccc(O)c2)ccn1)c1ccc(C(F)(F)F)cc1 | 25%
